Screens from PubChem.
HT1080NT lethal: qHTS for induction of synthetic lethality in tumor cells producing 2HG: qHTS for the HT-1080-NT fibrosarcoma cell line | HT-1080-NT fibrosarcoma viability, CellTiter-Glo ATP luminescence, 48 h | AID 686970, 2013 | actives 1.6% (n = 360,000) | Potency, µM (highest dose often 46.1 µM), for inactives: at the highest dose activity, negative = less viability, most hits filed as cytotoxic;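 further: NT is the 2HG producing partner of a matched IDH1 knockdown line; potency means the concentration at half of the fitted maximal effect; 0% = DMSO-treated cells and -100% = media-only wells without cells; nearly all actives have a fitted effect of over 55% in size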
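Compounds were tested in concentration-response format on HT-1080-NT cells for 48 hours at 37 degrees C. Cell viability came from CellTiter-Glo luminescence; curves were classified by r2, response magnitude and activity.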
IL-1B inflam inh: qHTS for Inhibitors of Inflammasome Signaling: IL-1-beta AlphaLISA Primary Screen; actives 4.7% (n = 360,000); THP-1 LPS/ATP IL-1B secretion, AlphaLISA, 16 h; hits give low values; activity change, % at 57.5 µM; AID 743279, 2014; in the data active means activity change below about -50%; inconclusive means mostly about -30% to -49%
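THP-1 cells pretreated 1 hr with compounds (up to 57.5 uM final), then stimulated with LPS (250 ng/mL final) plus ATP (1.25 mM final); secreted IL-1B measured by AlphaLISA after 16 hr, decreased signal indicating inhibition.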
DT40 TDP1 CPT: qHTS for Inhibitors of human tyrosyl-DNA phosphodiesterase 1 (TDP1): qHTS in cells in presence of CPT. chicken DT40 Tdp1-/-;hTDP1 cells + 20 nM CPT, ATP luminescence, 48 h. Potency, µM (series often up to 46.2 µM), for inactives: top-dose activity change, negative = growth inhibition, actives largely listed as inhibitors. actives 12% (n = 420,000); further: potency means the concentration at half of the fitted maximal effect; nearly all actives have a fitted effect of over 55% in size
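Chicken DT40 Tdp1-/- cells stably complemented with human TDP1 were seeded at 400 cells/well in medium containing 20 nM camptothecin, exposed to pin-transferred compounds, and grown at 37 °C for at least 48 hr. Viability was read as ATP luminescence.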
DT40 TDP1 no CPT: qHTS for Inhibitors of human tyrosyl-DNA phosphodiesterase 1 (TDP1): qHTS in cells in absence of CPT | DT40 Tdp1-/- hTDP1 cells, no CPT, ATP luminescence, 48 h | Potency, µM (highest dose often 46.2 µM), for inactives: at the highest dose activity change, negative = growth inhibition, most hits filed as inhibitors | actives 15% (n = 420,000); further: potency means the concentration at half of the fitted maximal effect; nearly all actives have a fitted effect of over 55% in size
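Stably hTDP1-transfected Tdp1-null chicken DT40 cells were treated with library compounds minus camptothecin and grown for at least 48 hr at 37 °C, after which cellular ATP was quantified by luminescence.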
HT1080 IDH1KD tx: qHTS for induction of synthetic lethality in tumor cells producing 2HG: qHTS for the HT-1080-IDH1KD cell line; HT-1080 IDH1 knockdown viability, ATP luminescence, 48 h; Potency, µM (highest dose often 46.1 µM), for the others: at the highest dose activity, negative = toxicity, actives largely listed as cytotoxic; actives 2% (n = 360,000); AID 686971, 2013;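 further: potency means the concentration at half of the fitted maximal effect; 0% = DMSO wells and -100% = cell-free medium wells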
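Cytotoxicity counter-line: IDH1KD HT-1080, 48 h, CellTiter-Glo. Curves classed by r2, magnitude and activity.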
* marks the source's active call; other numbers are inactive results; ? = inconclusive; / = not tested or not shown; ! = repeats disagree; [ ] = dose if it differs, or a comment. Hits are enriched below; roughly 19% of the tested compounds scored in any of these assays. Unless noted, the call rests on the fitted dose curve; in most records, active means well fitted curve in the direction sought with a large enough effect; inconclusive means small, poorly fitted or top-dose-only effect, or another doubt; inactive means no such curve, though single readings can be large; an effect the other way counts as inactive or inconclusive. Unless noted, on the % scale 0 is the no-effect control and ±100 the full control effect.

SMILES	HT1080NT lethal	IL-1B inflam inh	DT40 TDP1 CPT	DT40 TDP1 no CPT	HT1080 IDH1KD tx
COc1ccc2cc(CN(C)C(=O)CN3C(=O)NC4(CCCC4)C3=O)ccc2c1	-1%	-15	?	23µM*	-4%
Cc1ccc(NC(=O)NCC2CCN(Cc3cccc(Cl)c3)CC2)cc1Cl	12µM*	-100*	?	16µM*	-13%
O=C(NCCCO)c1cc2ccccc2[nH]1	5%	9	-9%	10%	4%
O=C(O)CSc1nnc(-c2cccs2)n1-c1ccc(Cl)cc1	16%	-7	?	29µM*	19%
CCCCn1c(N)c(N(CC(C)C)C(=O)CSc2nn(-c3ccc(F)cc3)c(=S)s2)c(=O)[nH]c1=O	-11%	-3	?	-3%	-2%
O=C(N/N=C/c1cccs1)c1cc(-c2cccc3ccccc23)n[nH]1	?	-52*	?	?	?
COc1cccc(NC(=O)CSc2nc3c(oc4ccccc43)c(=O)[nH]2)c1	1%	-1	-15%	23µM*	-2%
CCCCCCCn1c(=N)n(CC(O)c2ccco2)c2ccccc21 (stereo not drawn)	16µM*	0	3.7µM*	4.6µM*	23µM*
CCOC(=O)CNC(c1ccccc1)c1cc(Br)ccc1NC(=O)c1cccc(Cl)c1 (stereo not drawn)	/	/	?	23µM*	/
Cc1[nH]c(-c2ccccn2)nc(=S)c1Cl	0%	/	10µM*	?	-23%
Nc1c(C(=O)Nc2ccccc2)sc2nc(N3CCOCC3)c3c(c12)CCCC3	0%	-18	?	9.2µM*	-4%
CCS(=O)(=O)N1CCc2cc(C(=O)Nc3cc([N+](=O)[O-])ccc3C)ccc21	/	/	?	-23%	/
COc1cc(C(=O)NNC(=O)c2cc(-c3ccccc3)n[nH]2)cc(OC)c1C	-18%	-64*	0%	-15%	-21%
Cc1cccc(NCc2ccccc2O)n1	-4%	?	-26%	-21%	-5%
COc1ccc(C2CC(c3cccs3)=NN2C(=O)CCC(=O)O)cc1 (stereo not drawn)	4%	5	-8%	-12%	8%
CC(/C=N/NC(=O)CSc1nnc(SCc2ccccc2)s1)=C\c1ccco1	13%	17	-7%	-2%	14%
O=C(CCC1CCCN(C(=O)C2(c3ccccc3)CC2)C1)N1CCN(c2ccccn2)CC1 (stereo not drawn)	-3%	?	?	?	-18%
O=C1c2ccccc2C(=O)C1c1ccnc2ccccc12	-9%	9	5.8µM*	13µM*	-8%
COc1ccc(Cn2ccnc2SCC(=O)Nc2ccc(C)cc2C)cc1	/	/	-15%	-21%	/
O=C(Cn1cc(SCc2ccc(F)cc2)c2ccccc21)N1CCOCC1	-4%	0	?	16µM*	9%
O=C1C2CSCN2C(=O)CN1CCCN1CCN(C(c2ccccc2)c2ccccc2)CC1 (stereo not drawn)	-1%	-18	?	?	9%
FC(F)(F)c1cccc(-n2cc(-c3ccccc3)[nH]c2=S)c1	-4%	-6	?	?	-4%
CCN(CC(=O)Nc1cccc(OC)c1)C(=O)c1cnc(Cl)c(Cl)c1	-3%	-83*	-11%	?	1%
CCS(=O)(=O)c1ccc(O)c(N2C(=O)C3C4C=CC(C4)C3C2=O)c1 (stereo not drawn)	0%	-9	-4%	-5%	-2%
CCC(C(=O)Nc1ccccc1OC)n1c(C(=O)OC)cc2ccsc21 (stereo not drawn)	/	-57*	21µM*	?	/
SMILES	HT1080NT lethal	IL-1B inflam inh	DT40 TDP1 CPT	DT40 TDP1 no CPT	HT1080 IDH1KD tx
CCOc1ccc2oc(C(=O)OCC(=O)NC3CCCC3)c(C)c2c1	-5%	14	?	-10%	3%
CCOc1ccc2[nH]c(=O)c(CN(Cc3ccc(C)cc3)C(=O)N3CCCC3)cc2c1	6%	1	?	21µM*	7%
CN(C)CCCN(C(=O)c1ccc(S(=O)(=O)N2CCOCC2)cc1)c1nc2ccc(F)cc2s1	-22%	-12	-6%	-2%	-23%
COc1ccc(SCCN2CC[C@@H](C(C)(C)C)CCC2=O)cc1	0%	20	?	16µM*	-4%
COC(=O)c1ccc2nc(-c3ccco3)c(Cc3ccc(C)cc3)n2c1	?	33	-98%	?	?
O=C(/C=C/c1ccc(NC(=O)c2ccccc2-c2ccccc2C(=O)O)cc1)c1ccccc1	?	-62*	-19%	?	?
O=c1[nH]c(NCCO)nnc1Cc1ccccc1	16%	10	11%	2%	10%
O=C(CN1CSCC1=O)N1CCN(S(=O)(=O)c2cc(C(F)(F)F)ccc2Cl)CC1	3%	10	2%	?	8%
CCCCN(C(=O)CSCC(=O)Nc1ccc(OC)cc1)c1c(N)n(CC(C)C)c(=O)[nH]c1=O	6%	18	0%	4%	2%
Cc1cccc(N/N=C/c2ccc(C)s2)c1	-3%	6	29µM*	?	-8%
O=S1(=O)CCO[C@H]2CCCC[C@@H]2N1Cc1ccc(Cl)cc1	/	/	?	20µM*	/
CN1CCN(c2ccc(-c3nc(-c4ccccc4)no3)cc2[N+](=O)[O-])CC1	/	/	?	15µM*	/
Cc1nn(-c2ccccc2)c(C)c1C(=O)NCc1ccccc1F	7%	-4	2%	5%	9%
Cc1cc(C(=O)N2CCCC(C(=O)c3cccc(C(F)(F)F)c3)C2)nc(C)n1 (stereo not drawn)	1%	17	3%	-22%	1%
CCN1CCN(CCCN(Cc2ccco2)C(=S)Nc2ccc(Cl)cc2)CC1	-24%	-28	-6%	-14%	-20%
COc1ccc(NS(=O)(=O)c2cc(C(=O)N3CCCCCC3)ccc2C)cc1	6%	24	?	-2%	-2%
Cc1ccnc2c(Cl)cccc12	/	/	?	1%	/
COc1ccc(/C=C/C(=O)Nc2ccc(OC)nc2)cc1	-3%	?	-1%	?	-14%
